Experimental data as given in PubChem BioAssay.
Values without a mark were called inactive. No rule for the calls is given here.

molecular target: Pantothenate synthetase (Mycobacterium tuberculosis (strain ATCC 25618 / H37Rv)) (UniProt P9WIL5); test: Recombinant Mtb pantothenate synthetase (PanC) inhibitors, coupled enzyme, confirmatory (AID 375); conditions: coupled enzyme assay; at 10 µM, active compounds read high;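 also: 0% = full reaction with vehicle and 100% = no enzyme background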
Sequence (P9WIL5 whole entry, looked up): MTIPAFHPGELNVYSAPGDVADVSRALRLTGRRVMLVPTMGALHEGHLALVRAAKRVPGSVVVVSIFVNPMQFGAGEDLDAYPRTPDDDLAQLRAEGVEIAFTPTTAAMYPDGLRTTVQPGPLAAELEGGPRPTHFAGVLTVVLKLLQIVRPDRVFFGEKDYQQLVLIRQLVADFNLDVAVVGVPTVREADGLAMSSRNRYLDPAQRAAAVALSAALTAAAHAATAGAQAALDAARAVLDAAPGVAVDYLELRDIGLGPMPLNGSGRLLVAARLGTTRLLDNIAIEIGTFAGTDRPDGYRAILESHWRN

SMILES | inhibition [%]
CC1=C(C(N)=O)C(c2ccncc2)n2nc(-c3ccccc3Cl)nc2N1 (stereo unspecified) | 0
CCn1cc(C(=O)Nc2cc3c(cc2NC(C)=O)OCCO3)c(=O)c2ccc(C)nc21 | 1
CC1(C)NC(=O)N(CC(O)CN2CCCCC2)C1=O (stereo unspecified) | 0
Cc1oc(-c2ccc(Cl)cc2)nc1CS(=O)CC(=O)NCCCN(C)C1CCCCC1 (stereo unspecified) | 0
CCS(=O)(=O)N1CCCC(C(=O)NCc2ccccc2Cl)C1 (stereo unspecified) | 2
CCCc1cc(C(N)=O)c(NC(=O)c2ccco2)s1 | 0
